The values below come from PubChem BioAssay (NCATS).

Results filed as inconclusive are left out. A call without a number means that no potency is given here. Calls of active or inactive are those of the source. The call rests on the fitted dose curve; in most records, active means well fitted inhibition curve with a large enough effect; inconclusive means small, poorly fitted or top-dose-only effect; inactive means flat fitted curve, though single readings scatter. Where a SMILES comes first, the peptide text is derived from it.
Potency means the concentration at half of the fitted maximal effect.

This test is described as follows: P-glycoprotein substrates identified in KB-8-5-11 adenocarcinoma cell line, qHTS therapeutic library screen (AID 1346987). Further: nearly all actives have a fitted effect of over 65% in size. The following applies: KB-8-5-11 (P-gp overexpressing) viability, CellTiter-Glo, 72 h; series mostly up to 44.5 µM. The essentials:
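KB-8-5-11: colchicine-selected sub-line of KB-3-1 over-expressing P-gp; assay medium lacked colchicine. 72 h drug exposure at 37 degree C, CellTiter-Glo.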
For orientation: Quantitative high-throughput screening tests each substance at several concentrations.
In the case of `CC1(C)CC[C@]2(C(=O)O)CC[C@]3(C)C(=CCC4[C@@]5(C)C[C@@H](O)[C@H](O)[C@@](C)(CO)C5CC[C@]43C)C2C1` (stereo not given in full), the Potency result was “inactive”. The same measure, in the same setting: in the case of `O=C(O)c1cc(O[C@@H]2O[C@H](CO)[C@@H](O)[C@H](O)[C@H]2O)ccc1O` it was “inactive”; in that of `COC(=O)[C@]1(C)CCC[C@@]2(C)[C@@H]3CC[C@@H]4C[C@@]3(CC[C@@H]21)C[C@H]4C(=O)O`, “inactive”; in that of `Cc1ccc(C)c(NC(=O)CNS(=O)(=O)c2ccc3[nH]c(=O)oc3c2)c1`, “inactive”. The same measure, in the same setting: in the case of `CC(=O)c1c(C)cccc1O[C@@H]1O[C@H](CO)[C@@H](O)[C@H](O)[C@H]1O` it was “inactive”. Regarding `C[C@@H]1CC[C@]2(C(=O)O[C@@H]3O[C@H](CO[C@@H]4O[C@H](CO)[C@@H](O[C@@H]5O[C@@H](C)[C@H](O)[C@@H](O)[C@H]5O)[C@H](O)[C@H]4O)[C@@H](O)[C@H](O)[C@H]3O)CC[C@]3(C)C(=CCC4[C@@]5(C)C[C@@H](O)[C@H](O)[C@@](C)(CO)C5CC[C@]43C)C2[C@H]1C` (stereo not given in full), the activity change, negative = cytotoxicity is 2.95% [at 9.29 µM] (inactive). Take `CNc1nc(Nc2cn(C(C)(C)C#N)nc2C)ncc1C(F)(F)F`: the Potency result was “inactive”. The same measure, in the same setting: in the case of `N[C@@H](CC(=O)Nc1ccc(Oc2cc(F)c(F)cc2Br)cc1)C(=O)O` it was “inactive”. On to `CC(C)=CCC[C@](C)(O[C@@H]1O[C@H](CO[C@@H]2O[C@@H](CO)[C@H](O)[C@H]2O[C@@H]2OC[C@@H](O)[C@H](O)[C@H]2O)[C@@H](O)[C@H](O)[C@H]1O)[C@H]1CC[C@]2(C)[C@@H]1[C@H](O)CC1[C@@]3(C)CC[C@H](O[C@@H]4O[C@H](CO)[C@@H](O)[C@H](O)[C@H]4O[C@@H]4O[C@H](CO)[C@@H](O)[C@H](O)[C@H]4O)C(C)(C)C3CC[C@]12C` (stereo not given in full), for which the outcome is “inactive [at 9.29 µM]”. For the compound `COc1c(C)c(OCC=C(C)C)cc2c1COC2=O`, the Potency entry was “inactive”. On the same count and under the same terms, under `CC1CCC23COC(=O)C2=CC(O)CC3C1(C)CCc1ccoc1` (stereo not given) stands “inactive”. The same measure, in the same setting: in the case of `CC(C)C(NC(=O)c1ccc(O)cc1)C(=O)N1CCCC1C(=O)Nc1c(O)cccc1C(=O)O` (stereo not given) it was “inactive”; in that of `COC(=O)C1=COC(OC2OC(CO)C(O)C(O)C2O)C2C(C)C(OC(=O)/C=C/c3ccc(O)cc3)C(O)C12` (stereo not given), “inactive”; in that of `O=C(O)CCc1ccc(NCc2cccc3c2CCCN3CCOc2ccccc2)cc1F`, “inactive”.

For the compound `CCN=C1N[C@@H]2[C@@H](O)[C@H](O)[C@@H](CO)O[C@@H]2S1`, the Potency result was “inactive”. On the same count and under the same terms, under `CC(C)(O)C1CCC2(C)CCCC(C)(O)C2C1` (stereo not given) stands “inactive”; under `CCOc1ccc(-c2nn3ncccc3c2-c2ccc(S(C)(=O)=O)cc2)cc1`, “inactive”.

For the compound `C[C@@H]1O[C@@H](OC(=O)Cc2ccccc2)[C@H](O)[C@H](O)[C@H]1O`, the Potency result is “inactive”. Still for that read-out and setting: in the case of `O=C(C1OC1/C=C/c1ccc2c(c1)OCO2)N1CCCCC1` (stereo not given) it was “inactive”; in that of `CC1(C(=O)O)CCCC2(C)C3CCC4CC3(CCC12)CC4(O)CO` (stereo not given), “inactive”; in that of `Cc1occc1C(=O)n1ccnc1`, “inactive”. For the compound `CC(=O)O[C@@H]1C=C2[C@H](CC[C@@]3(C)[C@@]2(O)CC[C@H]2Cc4c([nH]c5ccccc45)[C@@]23C)O[C@@H]1C(C)(C)O`, the Potency entry is “inactive”. The same measure, in the same setting: under `C[C@@H]1C[C@@H](O)[C@@]23CO[C@]2(CO)CCC[C@@H]3[C@@]12C[C@@H](c1ccoc1)OC2=O` stands “inactive”; under `COc1c2c(c(C)c3c1C(=O)OC3)OC1(C)CC(O)C34OC(OC)(CC(O)C3(C)C1C2)OC4(C)C` (stereo not given), “inactive”. On the same count and under the same terms, under `CC(C)N(CCCNC(=O)Nc1ccc(C(C)(C)C)cc1)C[C@H]1O[C@@H](n2ccc3c(N)ncnc32)[C@H](O)[C@@H]1O` stands “inactive”. Still for that read-out and setting: in the case of `O=C(O)c1cccc(C(=O)CCC2OC(n3cnc4c(=O)[nH]cnc43)C(O)C2O)c1` (stereo not given) it was “inactive”; in that of `COC(=O)c1ccccc1O[C@@H]1O[C@H](CO[C@@H]2OC[C@@H](O)[C@H](O)[C@H]2O)[C@@H](O)[C@H](O)[C@H]1O`, “inactive”.

For the compound `COC(=O)C[C@H]1C(C)(C)[C@H](OC(=O)C(C)C)C2CC3=C4CC(=O)O[C@@H](c5ccoc5)[C@]4(C)CCC3[C@@]1(C)C2=O` (stereo not given in full), the Potency entry is “inactive”.

Take `CC(=O)O[C@@H]1[C@@H](O)[C@H](C)O[C@@H](O[C@H]2[C@@H]3C=CO[C@@H](O[C@@H]4O[C@H](CO)[C@@H](O)[C@H](O)[C@H]4OC(C)=O)[C@@H]3[C@@]3(CO)O[C@@H]23)[C@@H]1OC(=O)/C=C/c1ccc(O)cc1`: the Potency result is “inactive”. With `O=C(OC[C@H]1O[C@@H](Oc2ccccc2COC(=O)C2(O)C=CCCC2O)[C@H](O)[C@@H](O)[C@@H]1O)c1ccccc1` (stereo not given in full), the Potency result was “inactive”.

Consider `COC(=O)C1=CO[C@@H](O[C@@H]2O[C@H](CO)[C@@H](O)[C@H](O)[C@H]2O)[C@H]2[C@@H]1C=C[C@]21C=C([C@H](C)OC(=O)/C=C/c2ccc(O[C@@H]3O[C@H](CO)[C@@H](O)[C@H](O)[C@H]3O)cc2)C(=O)O1`, for which the Potency result is “inactive”.

For the compound `C[C@@H]1O[C@@H](O[C@H]2[C@@H]3C=CO[C@@H](O[C@@H]4O[C@H](CO)[C@@H](O)[C@H](O)[C@H]4O)[C@@H]3[C@@]3(CO)O[C@@H]23)[C@H](O)[C@H](OC(=O)/C=C/c2ccc(O)c(O)c2)[C@H]1O`, the Potency result was “inactive”. On the same count and under the same terms, in the case of `CC1=CC(=O)CC(C)(C)C1/C=C/C(C)OC1OC(COC2OCC(O)C(O)C2O)C(O)C(O)C1O` (stereo not given) it was “inactive”. As for `CC(/C=C/C=C(\C)C(=O)O[C@@H]1O[C@H](CO[C@@H]2O[C@H](CO)[C@@H](O)[C@H](O)[C@H]2O)[C@@H](O)[C@H](O)[C@H]1O)=C\C=C\C=C(C)\C=C\C=C(/C)C(=O)O[C@@H]1C[C@](O)(C(=O)O)C[C@@H](O)[C@H]1OC(=O)/C=C/c1ccc(O)c(O)c1`, the activity change, negative = cytotoxicity is 3.01% [at 9.29 µM] (inactive). As for `C/C(CO)=C1/CCC23COC(C2)C(O)(C(=O)O)CCC13` (stereo not given), the Potency result is “inactive”.

As to `COc1cc(O)cc(O[C@@H]2O[C@H](CO)[C@@H](O[C@@H]3OC[C@](O)(CO)[C@H]3O)[C@H](O)[C@H]2O)c1OC`, the Potency entry is “inactive”. On to `CC(C)C1NC(=O)CNC(=O)C2CCCN2C(=O)C(Cc2c[nH]c3ccccc23)NC(=O)CNC(=O)C(Cc2ccc(O)cc2)NC(=O)CNC1=O` (stereo not given) (cyclo(GVGYGWP); configuration not given here), for which the Potency result is “inactive”. With `C/C(=C\C1CCC(C)C2CCC3(C)OC123)C(=O)O` (stereo not given), the Potency result was “inactive”.

On to `CC[C@H]1OC(=O)[C@H](C)[C@@H](O[C@H]2C[C@@](C)(OC)[C@@H](O)[C@H](C)O2)C(C)[C@@H](O[C@@H]2O[C@H](C)C[C@H](N(C)C)[C@H]2O)[C@](C)(O)C[C@@H](C)CN(C)[C@H](C)[C@@H](O)[C@]1(C)O` (stereo not given in full), for which the Potency result is “inactive”. Same read-out and setting: under `FC(F)(F)c1nnc2c(Sc3ccccc3)nc3ccc(Cl)cc3n12` stands 4.61 µM (active).
